Data from PubChem BioAssay (NCATS).
Records with an inconclusive call do not appear. Values without a mark were called inactive. Calls come from the whole dose curve; as a rule, active = well fitted cell-killing curve with a large enough effect; inconclusive = small, poorly fitted or top-dose-only effect; inactive = flat fitted curve, though single readings scatter.

test: HepG2 cells viability qHTS for Zika virus inhibitors (AID 1347168); details: Zika counter-screen; series mostly up to 45.9 µM; activity change, negative = cytotoxicity: at the top concentration
Source text: Avindra Nath, Ph.D., National Institute of Neurological Disorders and Stroke (NINDS), Bethesda, MD
Radhakrishnan Padmanabhan, Ph.D., Georgetown University (GU), Washington D.C.
Zika Virus causes congenital defects, including microcephaly and is associated with Guillain-Barre syndrome, eningoencephalitis and myelitis in infected adult. […] Using a target-based approach, we hope to establish a screening paradigm to uncover novel, cell-active NS2B-NS3 protease (Zika Virus) specific inhibitors from NCATS' collection of small molecules using qHTS.
Four assay panel was created to identify potential Zika Virus inhibitors. Namely, (1) GU unlinked NS2B-NS3 AMC tagged protease qHTS, (2) GU unlinked NS2B-NS3 Rhodamine tagged protease qHTS, (3) NINDS linked NS2B-NS3 AMC tagged protease qHTS, (4) NINDS linked NS2B-NS3 Rhodamine tagged protease qHTS. Identified inhibitors were screened against the Vero and HepG2 cell viability assays using CellTiter Glo to exclude cytotoxic compounds.
Early Translation Branch (ETB)
National Center for Advancing Translational Sciences (NCATS), Rockville, MD
National Institute of Health (NIH), Bethesda, Maryland
Vero and HepG2 Cell Viability Assay:
Vero and HepG2 cell cytotoxicity were determined using a luminescent readout with CellTiter Glo reagent (Promega, Madison, WI), which is based on measuring the ATP content within cells. Briefly, 4 microL of Vero or HepG2 cells at 2.5 x 10^5 cells/mL in DMEM containing 4% FBS were dispensed into 1536-well solid bottom tissue treated white plate using a Multidrop Combi dispenser (Thermo Scientific). Plates were incubated at 37 degrees C, 95% humidity, and 5% CO2 overnight to allow for cell attachment. Compounds were dissolved in DMSO at different concentrations and transferred via pintool (Wako Automation), for a final concentration of 0.029 µM - 57 microM. Plates were again incubated for 24 to 48 hours, followed by a 2 microL addition of CellTiter Glo. Finally, plates were incubated for 30 minutes at 37 degrees C and 5% CO2 before being read on a ViewLux (Perkin Elmer) for luminescence.
% is set by controls: 0 for no effect and ±100 for the full control effect.

Row | SMILES | activity change, negative = cytotoxicity
1 | O=C(O)Cc1cccc(OCCCN(Cc2cccc(C(F)(F)F)c2Cl)CC(c2ccccc2)c2ccccc2)c1 | 2.3%
2 | O=C(Nc1ccccc1)Nc1ccc(-c2ccc(C(=O)[C@H]3CCC[C@H]3C(=O)O)cc2)cc1 | 5.45%
3 | C[C@H]1COC2=C1C(=O)C(=O)c1c2ccc2c1CCCC2(C)C | -0.3%
4 | c1cc(OCCN2CCCCC2)cc(-c2n[nH]c3ccc(-c4ncn[nH]4)cc23)c1 | 0.691%
5 | O=C(Nc1cccc2c(=O)cc(-c3nn[nH]n3)oc12)c1ccc(OCCCCc2ccccc2)cc1 | 7.31%
6 | COc1cc(Cl)cn2c(-c3cccc(NC4CNC4)n3)cnc12 | 3.5%
7 | CC[C@H](C)n1cc(C)c2c(C(=O)NCc3c(C)cc(C)[nH]c3=O)cc(-c3ccc(N4CCNCC4)nc3)cc21 | 3.62%
8 | COc1cc(Nc2nc3ccccc3nc2NS(=O)(=O)c2ccc(NC(=O)c3ccc(C)c(OC)c3)cc2)cc(OC)c1 | -4.54%
9 | N#CC(c1ccc(Cl)cc1)c1c(Cl)cc(-n2ncc(=O)[nH]c2=O)cc1Cl (stereo not drawn) | -17.8%
10 | CCCCC[C@H](O)C=C[C@H]1[C@H](O)CC(=O)[C@H]1CCCCCCC(=O)O | 11.6%
11 | Cc1nc(C(=O)NCC(=O)O)c(O)c2ccc(Oc3ccccc3)cc12 | 2.97%
12 | CCOC(=O)[C@H](CCc1ccccc1)N[C@@H](C)C(=O)N1CCCC1C(=O)O (stereo partly drawn) | 3.26%
13 | CCCCOCCOc1nc(-c2ccc(C(=O)O)c(F)c2)sc1C | -7.04%
14 | O=C1Nc2ccc(I)cc2C1=Cc1cc(Br)c(O)c(Br)c1 | 3.53%
15 | COc1ccc(-c2ccc3ncc4c(c3c2)n(-c2ccc(N3CCNCC3)c(C(F)(F)F)c2)c(=O)n4C)cn1 | -5.65% [at 4.93 µM]
16 | CC(C)c1onc(-c2c(Cl)cccc2Cl)c1COc1ccc(C=Cc2cccc(C(=O)O)c2)c(Cl)c1 | 23.6%
17 | N#CC1(c2cccc(C(=O)Nc3cc(Oc4ccc5nc(NC(=O)C6CC6)sc5n4)ccc3F)c2Cl)CC1 | 4.36%
18 | O=S(=O)(O)c1ccc2cc(N=Nc3cc(S(=O)(=O)O)c4cccnc4c3O)ccc2c1 | -8.86%
